{"source": "PubChem BioAssay AID651814", "about": "(National Center for Advancing Translational Sciences (NCATS), 2012)", "note": "Hit rate of the full screen: of about 2,100 compounds, about 590 (28%) were called active. Not shown: some 42% with an inconclusive outcome. Some of the results follow. A number with no mark means an inactive call. Calls come from the whole dose curve; as a rule, active = well fitted inhibition curve with a large enough effect; inconclusive = small, poorly fitted or top-dose-only effect; inactive = flat fitted curve, though single readings scatter. Potency is the fitted concentration of half-maximal effect."}
{"molecular_target": "DNA dC->dU-editing enzyme APOBEC-3F (Homo sapiens) (UniProt Q8IUX4)", "sequence (Q8IUX4 whole entry, looked up)": "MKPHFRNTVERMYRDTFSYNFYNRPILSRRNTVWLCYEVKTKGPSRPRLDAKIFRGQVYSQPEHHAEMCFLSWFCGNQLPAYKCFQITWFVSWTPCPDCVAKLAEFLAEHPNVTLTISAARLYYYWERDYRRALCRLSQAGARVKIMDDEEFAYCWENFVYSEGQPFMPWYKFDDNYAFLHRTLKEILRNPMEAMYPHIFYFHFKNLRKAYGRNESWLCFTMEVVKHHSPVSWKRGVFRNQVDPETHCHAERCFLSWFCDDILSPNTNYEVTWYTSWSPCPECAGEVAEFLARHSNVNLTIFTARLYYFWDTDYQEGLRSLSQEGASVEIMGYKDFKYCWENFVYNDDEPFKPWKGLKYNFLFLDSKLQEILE", "assay": "qHTS for inhibitors of Vif-A3F interactions: Cherry picks; note: nearly all actives have a fitted effect of over 70% in size;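 for max response: % of control where 0% means no effect; active compounds raise eYFP fluorescence by blocking Vif-driven A3F loss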", "settings": "HeLa A3F-eYFP + Vif (tagged APOBEC3F with the HIV-1 protein that degrades it), eYFP fluorescence, 24 h", "summary_of_the_method": "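HeLa cells stably expressing A3F-eYFP plus Vif, cultured overnight, then exposed to compounds at several concentrations for 24 h at 37 deg C. Reduced Vif-driven degradation read as rising eYFP fluorescence (488 nm ex/500-530 nm em) by laser-scanning cytometry; MG132 as positive control.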", "units": {"max response": "%"}}
{"smiles": "COc1ccc(C(=O)/C=C/Nc2ccc([N+](=O)[O-])cc2C)c(OC)c1", "Potency": "13 µM (active)"}
{"smiles": "CCCCCCCNc1ccc(/C=C/c2ccnc3ccccc23)cc1", "Potency": "20.6 µM (active)"}
{"smiles": "COc1cc(N(C)C)c(OC)cc1/C=C/c1ccnc2ccccc12", "Potency": "20.6 µM (active)"}
{"smiles": "COc1cc(OC)cc(C(=O)Nc2ccccc2C(=O)NC2CC2)c1", "max response": -22.6}
{"smiles": "Cc1nn(-c2ccc(F)cc2)c(Cl)c1/C=C1\\C(=O)Nc2ccccc21", "max response": -19.4}
{"smiles": "CCN(CC)c1ccc(NC(=O)CSc2nc(C3CC3)nc3ccccc23)cc1C", "max response": -22.1}
{"smiles": "CCN1/C(=C/c2cccc[n+]2C)Sc2ccc(OC)cc21", "Potency": "18.4 µM (active)"}
{"smiles": "O=C1CC(c2cc(Br)ccc2F)c2cc3c(cc2N1)CCC3", "note": "(stereo unspecified)", "max response": -29.3}
{"smiles": "COc1ccc(OC)c2sc(NC(=O)CCS(=O)(=O)c3ccccc3)nc12", "max response": -17.2}
{"smiles": "N#Cc1c(-c2ccc(F)cc2)c(-c2ccc(F)cc2)nn(CCO)c1=O", "Potency": "7.04 µM (active)"}
{"smiles": "COc1ccc(C(=O)C[n+]2cc(Br)cc3ccccc32)cc1", "Potency": "8.2 µM (active)"}
{"smiles": "Cc1ccc(/C=C/c2ccc(N(C)C)cc2)[n+](C)c1", "Potency": "8.86 µM (active)"}
{"smiles": "COc1cc(/C=N/Nc2cc(C)nc(NS(=O)(=O)c3ccccc3)n2)ccc1O", "max response": 2.36}
{"smiles": "CC(=O)n1cc(/C=N/NC(=O)c2sc(C)nc2C)c2ccccc21", "max response": -21.7}
{"smiles": "Cc1ccc(Cl)cc1NC(=O)Nc1cn(CC(C)C)c(=O)c2ccccc12", "max response": -13.3}
{"smiles": "Cc1ccc2nccc(/C=C/c3ccc(N(C)C)cc3)c2c1", "Potency": "5.8 µM (active)"}
{"smiles": "C(=C\\c1c[nH]c2ccccc12)/c1ccc2ccccc2n1", "Potency": "23.1 µM (active)"}
{"smiles": "CCCCN(CCC(=O)O)c1ccc(/C=C/c2ccnc3ccccc23)cc1", "Potency": "18.4 µM (active)"}
{"smiles": "Nc1c(C(=O)c2ccccc2)sc2snc(SCC(=O)c3ccccc3)c12", "Potency": "17.7 µM (active)"}
{"smiles": "CCC(=O)NC(=S)Nc1cccc(Cl)c1N1CCCC1", "max response": -0.93}
{"smiles": "CN(C)c1ccc(/C=C/c2ccnc3ccccc23)c(N)c1", "Potency": "7.31 µM (active)"}
{"smiles": "NC(=O)c1ccc(NC(=O)C#Cc2ccccc2)cc1", "max response": -20.2}
{"smiles": "CSCC[C@H](NC(=O)[C@H](Cc1ccccc1)n1c(=O)[nH]c2ccccc2c1=O)C(=O)N1CCC[C@@H]1C(=O)O", "max response": 1.14}
{"smiles": "CN(C)c1ccc(/C=C/c2cnnc3ccccc23)cc1", "Potency": "20.6 µM (active)"}
{"smiles": "CS(=O)(=O)Nc1ccc(C2=NN(S(=O)(=O)c3ccccc3)C(c3cccs3)C2)cc1", "note": "(stereo unspecified)", "max response": -22.9}
{"smiles": "CCOc1cc(C(=O)NN=C2CCCC2)cc(OCC)c1OCC", "max response": -3.9}
{"smiles": "C/C(=N\\NC(=O)c1cc(-c2ccncc2)nc2ccccc12)c1ccc(N2CCOCC2)cc1", "max response": -14.9}
{"smiles": "CCCCOc1nc2ccccc2nc1NS(=O)(=O)c1ccc(F)cc1", "max response": 5.01}
{"smiles": "COc1ccc(CN(C(C)=O)c2cccc(C)c2C)cc1", "max response": -29.4}
{"smiles": "CC1=C(n2nnc3ccccc32)C(c2ccccc2)C(C#N)=C(N)O1", "note": "(stereo unspecified)", "max response": -5.98}
{"smiles": "CN1C(=O)/C(=C\\c2ccc(N(C)C)cc2)OC1=S", "Potency": "7.9 µM (active)"}
{"smiles": "COCCCNc1nc2ccccc2nc1NS(=O)(=O)c1ccccc1", "max response": -2.62}
{"smiles": "COc1cc(C(=O)N/N=C/C2CC=CCC2)cc(OC)c1OC", "note": "(stereo unspecified)", "max response": -15.3}
{"smiles": "C/C(CCc1ccc2c(c1)OCO2)=N\\NC(=S)NC(C)C", "max response": -2.82}
{"smiles": "Cc1ccccc1-n1c(/C=C/c2c(C)n(C)c3ccccc23)nc2ccccc2c1=O", "Potency": "8.2 µM (active)"}
{"smiles": "Cc1ccc2[nH]c(C)c(/C=C/c3cc[n+](C)cc3)c2c1", "Potency": "0.994 µM (active)"}
{"smiles": "CCn1c2ccccc2c2cc(NC(=O)c3ccc(=O)oc3)ccc21", "max response": -28.9}
{"smiles": "CCOc1ccc(Br)cc1C1C(C(=O)OC)=C(N)Oc2cc(N(C)C)ccc21", "note": "(stereo unspecified)", "max response": -21.7}
{"smiles": "COc1ccc(Cn2c(C)nc3c(c2=O)c2nc4ccccc4nc2n3Cc2ccco2)cc1", "Potency": "14.6 µM (active)"}
{"smiles": "Cc1ccccc1NCC(=O)N=Nc1c(O)[nH]c2ccc([N+](=O)[O-])cc12", "max response": -1.42}
{"smiles": "N#CC1=C(N)C(C#N)(C#N)[C@H](c2c(F)cccc2F)[C@H]2CC3(CC=C12)OCCO3", "Potency": "20.6 µM (active)"}
{"smiles": "Nc1c(C(=O)Nc2ccc(S(=O)(=O)N3CCCC3)cc2)sc2nc3cc4c(cc3cc12)CCC4", "Potency": "6.51 µM (active)"}
{"smiles": "COc1cccc(C2=CC(c3cccs3)n3nnnc3N2)c1", "note": "(stereo unspecified)", "Potency": "6.27 µM (active)"}
{"smiles": "Cc1ccc(CSc2nc(-c3ccc(C(C)(C)C)cc3)nc3cc(=O)[nH]n23)cc1", "max response": -0.911}
{"smiles": "Cc1ccc2[nH]c(C(=O)NN=C3CCCCC3)c(-c3ccccc3)c2c1", "max response": 0.516}
{"smiles": "N#C/C(=C\\c1ccc(-c2ccc(C(=O)O)cc2)o1)c1nc2ccccc2[nH]1", "max response": 0.542}
